Consider 13 molecules from PubChem BioAssay (NCI).

Some test systems named below: NCI-H23 lung; NCI-H226 lung; NCI-H322M lung; HOP-62 NSCLC; NCI-H460 lung; HOP-92 NSCLC; NCI-H522 lung; A549/ATCC NSCLC; 786-0 renal; COLO 205 colon.
Assay in all cases: NCI-60 one-dose screen, 48 h (100 = growth as untreated, 0 = no growth, -100 = all killed)
Common to all, as to conditions: 10 µM unless noted

SMILES strings stand for the structures. The panel holds about 83,000 compounds, 20% with a hit somewhere; the sample as a whole holds those more often.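 In brief: 96-well plates, 48 h treatment, single concentration, percent growth endpoint.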 Unmarked numbers belong to inactive results. Calls of active or inactive are those of the source. The calls were made as follows: active = growth percent below 10; inactive = the rest.

On to `CCOC(=O)c1[nH]c(=O)c2c(C)nc(-c3ccccc3)cc2c1O`, for which the growth with NCI-H23 lung is 105%; with NCI-H226 lung, 93%; in the test on NCI-H322M lung it was 118%; in the test on HOP-62 NSCLC it was 124%; in the test on NCI-H460 lung, 102%; with HOP-92 NSCLC it was 78.5%. Moreover, the growth in the test with NCI-H522 lung was 92.7%; with A549/ATCC NSCLC, 101%; in the test with 786-0 renal it was 112%; with COLO 205 colon it was 117%.

On to `Nc1c(C(=O)Nc2ccccc2Cl)sc2nc3c(cc12)C(O)CCC3` (stereo not given), for which the growth was 44.2% in the test on NCI-H23 lung; 52.8% with NCI-H226 lung; 60.2% in the test with NCI-H322M lung; 41.8% in the test with HOP-62 NSCLC; 24.5% in the test on NCI-H460 lung; 46.4% in the test with HOP-92 NSCLC. For the same molecule, the growth was -33.7% (active) in the test on NCI-H522 lung, 25.4% in the test on A549/ATCC NSCLC, 48.1% in the test with 786-0 renal and 4.09% (active) in the test with COLO 205 colon.

For the molecule `O=C1C(Cl)=C(Nc2ccc(O)cc2)C(=O)N1Cc1ccc(Cl)cc1`, the growth is 85.2% with NCI-H23 lung; 84.5% in the test with NCI-H226 lung; 77% in the test with NCI-H322M lung; 84.2% with HOP-62 NSCLC; 78.9% in the test with NCI-H460 lung; 69.7% with HOP-92 NSCLC. In addition, the growth in the test on NCI-H522 lung is 51.9%; in the test with A549/ATCC NSCLC, 71.6%; in the test on 786-0 renal, 70.6%; with COLO 205 colon, 35.8%.

In the case of `Cc1c(-n2nnc(-c3nc4ccccc4s3)c2N)c(=O)n(-c2ccccc2)n1C`, the growth was 93.3% in the test on NCI-H23 lung; 91.4% with NCI-H226 lung; 100% in the test with NCI-H322M lung; 103% with HOP-62 NSCLC; 103% in the test on NCI-H460 lung; 104% with HOP-92 NSCLC. For the same molecule, the growth is 90.6% with NCI-H522 lung, 105% in the test on A549/ATCC NSCLC, 107% with 786-0 renal and 104% in the test with COLO 205 colon.

As for `CCCCCCCCCCCCCCCCCCOc1ccccc1CC(=O)NCC[N+]1(C)CCCC1`, the growth in the test with NCI-H23 lung was 55.3%; in the test on NCI-H226 lung, 70.5%; with NCI-H322M lung, 67.3%; in the test with HOP-62 NSCLC it was 54%; with NCI-H460 lung, 34.8%; in the test with HOP-92 NSCLC it was 22.6%. The growth was 32.8% with NCI-H522 lung, 50.6% with A549/ATCC NSCLC, 70.2% in the test on 786-0 renal and -6.88% (active) with COLO 205 colon.

With `O=C(/C=C/c1ccc(Cl)cc1)c1cccc(Nc2nc(Nc3ccccc3)nc(Nc3ccccc3)n2)c1`, the growth in the test on NCI-H23 lung is 85.8%; in the test with NCI-H226 lung, 96.9%; in the test with NCI-H322M lung, 94.6%; in the test on HOP-62 NSCLC, 85.2%; in the test on NCI-H460 lung it was 103%; with HOP-92 NSCLC it was 24.1%. Further, the growth in the test with NCI-H522 lung was 89.3%; in the test on A549/ATCC NSCLC, 81.8%; in the test with 786-0 renal, 86.4%; in the test with COLO 205 colon, 93.1%.

In the case of `c1cc2[nH]ncc2cc1-c1nc2ccc3[nH]ncc3c2c2c1CCCC2`, the growth in the test with NCI-H23 lung was 12.9%; in the test on NCI-H226 lung it was 29.4%; in the test on NCI-H322M lung, 23.7%; in the test on HOP-62 NSCLC, 22.7%; in the test on NCI-H460 lung, 13.6%; in the test with HOP-92 NSCLC it was 16.9%. For the same molecule, the growth is -28.2% (active) in the test on NCI-H522 lung, 5.84% (active) in the test with A549/ATCC NSCLC, 19.7% in the test with 786-0 renal and 3.57% (active) with COLO 205 colon.

Consider `COc1cc(OC)c2sc(-c3ccc(-n4cncc4-c4ccc(OC)c(OC)c4)cc3)nc2c1`, for which the growth in the test with NCI-H23 lung is 66.1%; in the test on NCI-H226 lung it was 66.7%; in the test with NCI-H322M lung, 92.3%; with HOP-62 NSCLC it was 83.2%; in the test on NCI-H460 lung, 23.3%; in the test on HOP-92 NSCLC, 39.4%. The growth was 50.5% in the test with NCI-H522 lung, 45.6% with A549/ATCC NSCLC, 74.5% with 786-0 renal and 48.3% in the test with COLO 205 colon.

In the case of `Oc1c(Cl)cc(Cl)cc1/C=N/Nc1nnc(N/N=C/c2cc(Cl)cc(Cl)c2O)c2ccccc12`, the growth in the test with NCI-H23 lung is -20.6% (active); in the test with NCI-H226 lung it was -37.5% (active); in the test with NCI-H322M lung, 21%; with HOP-62 NSCLC, 20.6%; in the test with NCI-H460 lung, 0.0293% (active); with HOP-92 NSCLC, 13.9%. The growth was 14.1% in the test with NCI-H522 lung, 22.8% in the test with A549/ATCC NSCLC, -22.2% (active) in the test with 786-0 renal and 8.23% (active) in the test on COLO 205 colon.

Consider `O=[N+]([O-])c1ccc(-c2nc(N3CCOCC3)c3c4c(sc3n2)CCCC4)cc1`, for which the growth in the test with NCI-H23 lung was 88.8%; with NCI-H226 lung, 85%; with NCI-H322M lung, 96.3%; with HOP-62 NSCLC it was 82.4%; with NCI-H460 lung, 107%; in the test on HOP-92 NSCLC, 111%. Also, the growth with NCI-H522 lung was 79.3%; in the test with A549/ATCC NSCLC, 95.7%; in the test on 786-0 renal, 93%; in the test on COLO 205 colon, 90.9%.

Consider `CC(C)(C)c1cc(-c2nc3ccc(N4CCN(S(C)(=O)=O)CC4)cc3[nH]2)cc(C(C)(C)C)c1O`, for which the growth in the test on NCI-H23 lung was 96.2%; with NCI-H226 lung, 91.9%; in the test on NCI-H322M lung it was 100%; with HOP-62 NSCLC, 76.7%; with NCI-H460 lung, 90.6%; in the test with HOP-92 NSCLC it was 85.6%. Moreover, the growth is 78.1% in the test with NCI-H522 lung, 83.4% with A549/ATCC NSCLC, 101% in the test on 786-0 renal and 101% in the test with COLO 205 colon.

As to `O=C(NCc1ccccc1)Nc1ccccc1CNc1nc(Nc2ccc(OCCN3CCCC3)cc2)ncc1Cl`, the growth in the test on NCI-H23 lung is 85.4%; in the test on NCI-H226 lung, 109%; in the test with NCI-H322M lung, 109%; in the test on HOP-62 NSCLC, 86.2%; in the test with NCI-H460 lung it was 39.4%; in the test on HOP-92 NSCLC, 83.8%. The growth was 108% with NCI-H522 lung, 97.5% in the test with A549/ATCC NSCLC, 46.7% in the test on 786-0 renal and 112% in the test on COLO 205 colon.

On to `CN(C)Cc1ccc(NC(=O)c2cncc(C#Cc3cnc(N)c4ncccc34)c2)cc1F`, for which the growth in the test with NCI-H23 lung is 78.1%; in the test on NCI-H226 lung, 130%; in the test with NCI-H322M lung, 109%; with HOP-62 NSCLC, 96.5%; with NCI-H460 lung it was 67.4%; with HOP-92 NSCLC it was 80.7%. Besides, the growth with NCI-H522 lung is 100%; in the test on A549/ATCC NSCLC, 65.7%; with 786-0 renal, -71.8% (active); with COLO 205 colon it was 49.5%.
